# Target: Neurogenic locus notch homolog protein 2 (Homo sapiens) (UniProt Q04721)
# Test: Notch2 binders on small-molecule microarrays, primary screen, biochemical, small-molecule microarray, 635 nm fluorescence, stem cell growth factors (AID 1073)
# Conditions: Notch2 binding, higher = more signal
# Sequence of Neurogenic locus notch homolog protein 2 (Homo sapiens) (Q04721 whole entry, looked up): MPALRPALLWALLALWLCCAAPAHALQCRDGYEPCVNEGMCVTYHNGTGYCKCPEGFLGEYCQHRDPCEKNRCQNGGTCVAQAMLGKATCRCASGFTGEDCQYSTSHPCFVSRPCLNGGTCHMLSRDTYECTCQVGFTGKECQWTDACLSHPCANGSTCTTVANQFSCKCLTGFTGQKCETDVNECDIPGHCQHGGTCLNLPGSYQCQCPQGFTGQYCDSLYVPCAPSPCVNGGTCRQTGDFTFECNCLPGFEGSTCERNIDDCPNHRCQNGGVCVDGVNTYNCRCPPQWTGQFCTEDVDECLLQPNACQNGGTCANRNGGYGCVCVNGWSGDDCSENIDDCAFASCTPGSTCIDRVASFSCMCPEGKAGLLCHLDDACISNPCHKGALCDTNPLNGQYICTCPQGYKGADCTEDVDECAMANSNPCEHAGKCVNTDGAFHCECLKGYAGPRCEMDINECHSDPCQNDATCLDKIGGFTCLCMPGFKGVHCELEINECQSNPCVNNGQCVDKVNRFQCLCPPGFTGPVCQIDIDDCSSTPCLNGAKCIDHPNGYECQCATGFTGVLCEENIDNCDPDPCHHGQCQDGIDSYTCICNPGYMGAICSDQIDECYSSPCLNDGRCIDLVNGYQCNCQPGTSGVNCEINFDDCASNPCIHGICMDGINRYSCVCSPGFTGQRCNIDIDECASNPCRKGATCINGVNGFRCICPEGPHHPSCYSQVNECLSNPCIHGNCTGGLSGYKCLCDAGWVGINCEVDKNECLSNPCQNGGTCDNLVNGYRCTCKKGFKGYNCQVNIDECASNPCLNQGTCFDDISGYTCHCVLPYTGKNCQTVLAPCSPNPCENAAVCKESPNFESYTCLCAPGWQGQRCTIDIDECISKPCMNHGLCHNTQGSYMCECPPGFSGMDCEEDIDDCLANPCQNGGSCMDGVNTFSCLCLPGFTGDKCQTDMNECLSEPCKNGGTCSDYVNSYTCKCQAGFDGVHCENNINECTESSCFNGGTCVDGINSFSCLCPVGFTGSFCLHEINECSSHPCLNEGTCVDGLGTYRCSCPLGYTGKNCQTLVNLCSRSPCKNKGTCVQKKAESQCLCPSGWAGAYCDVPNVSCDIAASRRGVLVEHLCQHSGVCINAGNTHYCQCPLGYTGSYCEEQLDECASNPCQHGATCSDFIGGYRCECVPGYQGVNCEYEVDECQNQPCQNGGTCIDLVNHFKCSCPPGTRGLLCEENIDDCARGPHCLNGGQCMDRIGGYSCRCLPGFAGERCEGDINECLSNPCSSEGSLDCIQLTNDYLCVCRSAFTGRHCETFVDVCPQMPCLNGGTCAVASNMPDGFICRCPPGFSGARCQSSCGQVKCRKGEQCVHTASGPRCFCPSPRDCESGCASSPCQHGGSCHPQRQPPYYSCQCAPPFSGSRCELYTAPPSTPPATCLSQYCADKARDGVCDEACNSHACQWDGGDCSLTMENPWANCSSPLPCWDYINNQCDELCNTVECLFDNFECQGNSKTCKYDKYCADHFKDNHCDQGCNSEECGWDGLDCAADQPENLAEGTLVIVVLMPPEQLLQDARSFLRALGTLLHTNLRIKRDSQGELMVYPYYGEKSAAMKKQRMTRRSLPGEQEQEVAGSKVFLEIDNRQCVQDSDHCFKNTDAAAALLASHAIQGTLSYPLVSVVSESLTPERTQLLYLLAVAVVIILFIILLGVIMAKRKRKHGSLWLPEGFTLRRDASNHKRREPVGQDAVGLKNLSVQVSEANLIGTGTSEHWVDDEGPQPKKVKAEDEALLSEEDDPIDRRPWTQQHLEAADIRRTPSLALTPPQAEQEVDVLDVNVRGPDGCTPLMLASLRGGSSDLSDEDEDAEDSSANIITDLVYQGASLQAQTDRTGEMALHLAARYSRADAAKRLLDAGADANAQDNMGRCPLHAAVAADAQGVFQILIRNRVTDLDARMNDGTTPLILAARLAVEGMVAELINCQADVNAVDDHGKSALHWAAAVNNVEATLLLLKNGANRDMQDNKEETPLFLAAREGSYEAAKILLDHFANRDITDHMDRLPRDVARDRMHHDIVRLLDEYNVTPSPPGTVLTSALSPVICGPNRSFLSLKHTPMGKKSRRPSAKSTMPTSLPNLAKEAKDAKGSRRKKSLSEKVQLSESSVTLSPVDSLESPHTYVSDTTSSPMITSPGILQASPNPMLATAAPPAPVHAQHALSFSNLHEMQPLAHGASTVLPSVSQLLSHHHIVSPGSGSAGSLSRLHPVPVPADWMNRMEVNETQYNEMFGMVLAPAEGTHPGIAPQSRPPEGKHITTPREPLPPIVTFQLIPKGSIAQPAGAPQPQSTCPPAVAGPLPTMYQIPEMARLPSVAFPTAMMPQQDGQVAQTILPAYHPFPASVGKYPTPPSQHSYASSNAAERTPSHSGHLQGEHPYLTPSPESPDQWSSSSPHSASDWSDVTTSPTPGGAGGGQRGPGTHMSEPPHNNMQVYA
row,Compound,composite z-score
1,O=C1c2ccccc2[C@](Cc2ccccc2I)(C(=O)NCC(F)(F)F)[C@H](c2ccc(CO)cc2)N1Cc1ccccc1C(F)(F)F,0.902
2,C=CCC(OC(C)=O)[C@@H]1[C@@H](N(Cc2cccc3ccccc23)C(=O)Cc2ccc(F)cc2)c2cc(OCCCO)ccc2N1C(=O)Cc1ccc2ccccc2c1 (stereo partly drawn),-0.241
3,C=CCN1C(=O)[C@@]2(Cc3ccccc3)N=C(c3ccc(OCCCO)cc3)O[C@H]2c2ccccc21,0.895
4,Cc1ccc(N2C(=O)c3ccccc3[C@@H](C(=O)NCc3ccccc3)[C@@H]2c2ccc(CO)cc2)nc1,-0.272
5,CO[C@H]1COC(=O)[C@H](C)COC(=O)[C@H](Cc2ccccc2)NC(=O)CC=C[C@H]1C,-0.889
6,CN(C)CCCC[C@@H]1NC(=O)[C@@H]2C[C@H](C(=O)NCCCCCNC(=O)CS)[C@H](c3ccc(O)cc3)N2C1=O,0.728
7,O=C1O[C@H](c2ccccc2)[C@H](c2ccccc2)N2[C@H]1[C@@H](C(=O)NC[C@H](O)c1ccccc1)[C@]1(C(=O)Nc3ccc(C#CC4=CCCCC4)cc31)[C@H]2c1ccc(OCCO)cc1,1.04

# Target: Pro-neuregulin-1, membrane-bound isoform (Homo sapiens) (UniProt Q02297)
# Sequence (Q02297 whole entry, looked up, canonical isoform): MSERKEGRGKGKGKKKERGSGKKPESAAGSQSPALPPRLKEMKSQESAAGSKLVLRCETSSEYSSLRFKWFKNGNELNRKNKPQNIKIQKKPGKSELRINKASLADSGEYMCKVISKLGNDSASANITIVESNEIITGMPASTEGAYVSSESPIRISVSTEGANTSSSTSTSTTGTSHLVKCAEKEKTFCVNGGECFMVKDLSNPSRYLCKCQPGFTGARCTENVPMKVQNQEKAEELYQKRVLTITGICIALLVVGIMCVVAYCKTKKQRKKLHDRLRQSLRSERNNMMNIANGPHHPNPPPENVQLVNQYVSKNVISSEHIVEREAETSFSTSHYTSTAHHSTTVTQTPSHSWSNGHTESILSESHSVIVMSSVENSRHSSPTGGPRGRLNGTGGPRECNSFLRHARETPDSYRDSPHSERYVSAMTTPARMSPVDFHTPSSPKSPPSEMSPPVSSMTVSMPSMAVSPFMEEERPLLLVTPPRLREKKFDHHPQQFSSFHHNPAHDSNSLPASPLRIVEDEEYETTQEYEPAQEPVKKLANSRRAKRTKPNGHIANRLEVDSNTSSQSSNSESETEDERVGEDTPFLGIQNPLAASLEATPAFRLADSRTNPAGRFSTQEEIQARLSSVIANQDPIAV
# Test: NRG1 binders on small-molecule microarrays, primary screen, psychiatric disease protein project, biochemical, small-molecule microarray, fluorescence 635/667 (AID 1075);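 note: score combines 667 nm spot fluorescence with signal to noise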
# Conditions: NRG1 binding, 635 nm fluorescence, higher = more signal
row,Compound,composite z-score
1,CCOC(=O)C[C@H]1[C@H](OC(=O)Cc2ccc3c(c2)OCO3)[C@@H](NC(=O)c2ccc3ccccc3c2)c2cc(OCCCO)ccc2N1C(=O)Cc1ccc(OC)cc1,0.759
2,O=C(NCc1ccccc1)c1ccc(Br)cc1[N+](=O)[O-],0.661
3,CC(C)(C)OC(=O)CC[C@]1(C(=O)N2CCCCC2)N=C(c2ccc(OCCCO)cc2)O[C@H]1c1ccccc1,1.53
4,C=CCNC(=O)[C@@H]1[C@H]2C(=O)O[C@H](c3ccccc3)[C@H](c3ccccc3)N2[C@H](c2ccc(OCCO)cc2)[C@@]12C(=O)N(C(=O)OCCOC)c1ccc(C#CC3(O)CCCCCC3)cc12,0.508
5,CCCC=C(CCC)[C@@H](NS(=O)(=O)c1ccc(C(F)(F)F)cc1)c1ccc(-c2ccccc2)cc1,0.801
6,NC(=O)NCC#Cc1ccc2c(c1)[C@]1(C(=O)N2)[C@H](C(=O)N2CCCCCCC2)[C@H]2C(=O)O[C@H](c3ccccc3)[C@H](c3ccccc3)N2[C@@H]1c1ccccc1OCCO,1.92
7,C=C[C@H](OC)[C@@H](OC(=O)Nc1ccc(SC)cc1)c1ccc(O)c(F)c1,0.756
8,CO[C@H]1COC(=O)CC=C[C@H](C)COC(=O)[C@@H](OCc2ccccc2)C=C[C@@H]1C,0.311
9,CC(C)C[C@@H]1NC(=O)[C@H]2C[C@@H](C(=O)NCCCCCC[N+](C)(C)C)[C@@H](c3ccc(O)cc3)N2C1=O,1.77
10,CO[C@H]1COC(=O)[C@@H](C)NC(=O)CC=C[C@@H](C)[C@H](OC)COC(=O)CC=C[C@@H]1C,-0.615
11,C=CC[C@@]12N=C(c3ccc(OCCCO)cc3)O[C@@H]1c1ccccc1CN(Cc1ccccc1)C2=O,0.713
12,COc1ccc([Si](C)(C)[C@@H]2[C@@H](CC(=O)N(CCO)Cc3ccccc3)O[C@]3(C(=O)N(Cc4cccc(N5CCC5=O)c4)c4ccccc43)[C@H]2C)cc1,0.712
13,CN(C)CCCC[C@@H]1NC(=O)[C@@H]2C[C@H](C(=O)O)[C@H](c3ccc(O)cc3)N2C1=O,0.237
14,CCOC(=O)C1=CCC(c2cccc3ccccc23)N(S(=O)(=O)c2ccc(C)cc2)C1 (stereo not drawn),1.21
15,CO[C@@H]1COC(=O)CC=C[C@@H](C)[C@H](OC)COC(=O)CC=C[C@H]1C,-0.503
16,C=C(COC)/C(=C/C[C@H](OC(C)=O)c1ccc(OCCO)cc1)c1cnc2ccccc2c1,-0.0967
17,CO[C@H]1O[C@H](CO)[C@@H](OC(=O)Nc2ccc(Oc3ccccc3)cc2)[C@H](OC(=O)Nc2ccccc2-c2ccccc2)[C@H]1OC(=O)Nc1ccccc1-c1ccccc1,1.52
18,CCC1=C2CN(Cc3ccccc3Br)[C@@H]([C@@H](O)Cc3ccccc3)C2C=CCC1 (stereo partly drawn),0.421

row,Compound,composite z-score
1,[N-]=[N+]=NCc1ccccc1C[C@@]1(C(=O)N2CCOCC2)N=C(c2ccc(OCCCO)cc2)O[C@@H]1c1ccccc1N=[N+]=[N-],1.13
2,C=CC(=O)O[C@@H](Cc1ccccc1)[C@H]1C2C=CCCC=C2CN1Cc1cccc(Cl)c1 (stereo partly drawn),-0.518
3,NC(=O)[C@H]1[C@@H]2C(=O)O[C@@H](c3ccccc3)[C@@H](c3ccccc3)N2[C@@H](c2ccc(O)cc2)[C@]12C(=O)Nc1ccc(C#CCCO)cc12,-0.0709
4,NC(=O)NCC#Cc1ccc2c(c1)[C@]1(C(=O)N2)[C@H](C(N)=O)[C@H]2C(=O)O[C@H](c3ccccc3)[C@H](c3ccccc3)N2[C@@H]1c1ccccc1OCCO,0.221
5,C=CC[C@]1(C(N)=O)N=C(c2ccc(OCCCO)cc2)O[C@H]1c1ccccc1CN=[N+]=[N-],1.87
6,C[N+](C)(C)CCCCNC(=O)[C@@H]1C[C@@H]2C(=O)N3CCC[C@H]3C(=O)N2[C@@H]1c1cccc(OCCO)c1,0.837
7,O=C1O[C@H](c2ccccc2)[C@H](c2ccccc2)N2[C@H]1[C@@H](C(=O)Nc1nc3ccccc3s1)[C@]1(C(=O)Nc3ccc(C#CC4(O)CCCCCC4)cc31)[C@H]2c1ccc(O)cc1,1.8
8,COc1ccc(C(O)C2C=CC3C(=O)N(C)C(=O)C3N2N2CCCCC2)cc1OCc1ccccc1 (stereo not drawn),1.52
9,CC1=C([C@H](O)CCc2ccccc2)[C@H](CO)[C@@H]2C(=O)N(Cc3ccccc3)C(=O)[C@@H]2C1,0.181
10,C=C[C@H](OC)[C@@H](OC(=O)Nc1ccc(SC)cc1)c1ccc(OC)c(O)c1,-0.231
11,CC(C)(C)OC(=O)CC[C@@]1(C(=O)NCc2ccccc2)N=C(c2ccc(OCCCO)cc2)O[C@@H]1c1ccccc1,1.5
12,O=C1c2ccccc2[C@](Cc2ccccc2I)(C(=O)NCC(F)(F)F)[C@H](c2ccc(CO)cc2)N1Cc1ccccc1C(F)(F)F,1
13,C=CCC(OC(C)=O)[C@@H]1[C@@H](N(Cc2cccc3ccccc23)C(=O)Cc2ccc(F)cc2)c2cc(OCCCO)ccc2N1C(=O)Cc1ccc2ccccc2c1 (stereo partly drawn),-0.58
14,C=CCN1C(=O)[C@@]2(Cc3ccccc3)N=C(c3ccc(OCCCO)cc3)O[C@H]2c2ccccc21,0.14
15,Cc1ccc(N2C(=O)c3ccccc3[C@@H](C(=O)NCc3ccccc3)[C@@H]2c2ccc(CO)cc2)nc1,-0.161
16,CO[C@H]1COC(=O)[C@H](C)COC(=O)[C@H](Cc2ccccc2)NC(=O)CC=C[C@H]1C,-0.339
17,CN(C)CCCC[C@@H]1NC(=O)[C@@H]2C[C@H](C(=O)NCCCCCNC(=O)CS)[C@H](c3ccc(O)cc3)N2C1=O,0.264
18,O=C1O[C@H](c2ccccc2)[C@H](c2ccccc2)N2[C@H]1[C@@H](C(=O)NC[C@H](O)c1ccccc1)[C@]1(C(=O)Nc3ccc(C#CC4=CCCCC4)cc31)[C@H]2c1ccc(OCCO)cc1,0.413

# — PubChem BioAssay
